Experimental data: PubChem BioAssay AID651871 (Sanford-Burnham Center for Chemical Genomics, 2012)
Where “and” joins values, the source holds several entries; their conditions need not be identical. Equal entries are not always repeated.

Tested on: HL-1
Assay: protection of cardiomyocytes from stress damage, SAR follow-up, cell-based, panel, H9c2 and HL-1, ATP luminescence, set 2 (AID 651871);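 further: cells exposed to stressor for 2 h before ATP readout; reference of the scale not given here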
Settings: H9c2/HL-1 cardiomyocytes, 2-deoxyglucose stress, with 2-deoxyglucose, run 13, at 19.8 µM (top of the series)

COc1ccc2c(c1OC)C(=O)N1c3ccccc3C(=O)N(Cc3cccc(Cl)c3Cl)C21 (stereo unspecified)
activity (protection/inhibition): 84.6% and 38.5%
